Our source for the inhibition values is PubChem BioAssay AID449762 (Southern Research Specialized Biocontainment Screening …, 2010).

Each structure is given as a SMILES string. Out of some 330,000 compounds screened, about 1,900 (0.58%) were called active. About 4% were inconclusive and are not listed. Rule as the data show it: inconclusive = inhibition above about 70% without an active follow-up result; inactive = below that. Not all results are given here. Results with a measured potency or affinity are listed apart.

What is called inhibition is the relative decrease from the control value, in per cent.

The assay in a line: M. tuberculosis growth inhibition, HTS (AID 449762).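 Also: bacterial growth assessed after seven days of incubation.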 The note with it: M. tuberculosis H37Rv growth inhibition, 7H9 media; at 25 µM; stronger effect = higher value.
Consider `COCCNC(=S)N/N=C(\C)c1ccc(OC(F)F)cc1`, for which the inhibition is 2.04% (inactive).

For the molecule `COCCNC(=S)N/N=C(\C)c1ccc(O)cc1`, the inhibition is -0.19% (inactive).

For the molecule `O=C(Nc1ccccc1-c1nc2ccccc2[nH]1)c1sc2ccccc2c1Cl`, the inhibition was 8.98% (inactive).

In the case of `CCN1CCN(Cc2ccc(NC(=O)c3ccc(C)c(NC(=O)c4ccc5n[nH]nc5c4)c3)cc2C(F)(F)F)CC1`, the inhibition is 4.3% (inactive).

Turning to `CCN1CCN(Cc2ccc(NC(=O)c3ccc(C)c(NC(=O)c4ccnnc4)c3)cc2C(F)(F)F)CC1`, the inhibition is -1.41% (inactive).

As for `COC(=O)c1cc(NC(=O)Cc2ccc(OC)cc2)cc(C(=O)OC)c1`, the inhibition is -3.89% (inactive).

Turning to `CC1CCC(NC(=O)COC(=O)C2=NN(c3ccccc3)C(=O)CC2)CC1` (stereo not given), the inhibition is 1.24% (inactive).

`COc1cccc2cc(C(=O)Nc3ccc(S(=O)(=O)NCC4CCCO4)cc3)c(=O)oc12` (stereo not given): the inhibition was 1.32% (inactive).

Consider `Cc1ccccc1C(=O)/C(C#N)=N/Nc1c(C)n(C)n(-c2ccccc2)c1=O`, for which the inhibition was -1.13% (inactive).

As for `O=C(/C=C/c1c(F)cccc1Cl)Nc1ccncc1`, the inhibition is 9.18% (inactive).

With `O=C(Nc1ccc(OC(F)(F)F)cc1)c1ccc2nccnc2c1`, the inhibition is 66.2% (inactive).

For `O=C(Nc1ccc(OC(F)(F)F)cc1)c1ccc2nc[nH]c2c1`, the inhibition is 41.2% (inactive).

For `S=C(NCCC(c1ccccc1)c1ccccc1)Nc1ccc(Cl)cc1`, the inhibition is 1.85% (inactive).

As to `O=c1cc(N2CCOCC2)cnn1-c1ccccc1`, the inhibition was 14.3% (inactive).

`O=S(=O)(Nc1ccccc1)c1ccc(S(=O)(=O)N2CCCC2)cc1`: the inhibition was -1.05% (inactive).

Consider `O=[N+]([O-])c1cc(-c2ncccn2)cs1`, for which the inhibition is 0.84% (inactive).

With `Nc1ncc([N+](=O)[O-])s1`, the inhibition is -0.165% (inactive).

Turning to `CCn1nnc(-c2ccccc2NS(=O)(=O)c2ccc(S(=O)(=O)N(C)C3CCCCC3)cc2)n1`, the inhibition is 2.36% (inactive).

In the case of `N#Cc1ccccc1COC(=O)CCC(=O)c1cccs1`, the inhibition was 5.44% (inactive).

Turning to `c1ccc2c(CNc3ccc(CNc4ncn[nH]4)cc3)cccc2c1`, the inhibition was 1.09% (inactive).

`C/C(=N/NC(=O)c1ccccn1)c1ccncc1`: the inhibition was 39.2% (inactive).

For the molecule `C/C(=N\NC(=O)c1c[nH]c2ccccc12)c1ccco1`, the inhibition is 19.6% (inactive).

With `COc1ccc(CN2CCC(Oc3ccc(C(=O)NCc4ccccn4)cc3)CC2)c(F)c1`, the inhibition is -12.3% (inactive).

Turning to `CCOc1ccc(NC(=O)NC2CCCc3ccccc32)cc1` (stereo not given), the inhibition was -11.3% (inactive).

For `Cc1cc2c(N)cccc2nn1`, the inhibition was -2.97% (inactive).

For `Cc1cnnc2ccc3c(no[n+]3[O-])c12`, the inhibition was 0.29% (inactive).

As to `Cc1ccc(-n2c(CSc3nc(C)cc(C)n3)n[nH]c2=S)cc1`, the inhibition is -6.43% (inactive).

Consider `N#Cc1c(N)nc2c(c1-c1ccc(Br)s1)CCCC2`, for which the inhibition was 0.77% (inactive).

Consider `Cc1ccc(C)c(NC(=O)CN(C)C(=O)[C@@H](NC(N)=O)C(C)C)c1`, for which the inhibition is 1.17% (inactive).

Consider `OCC1OC(n2cnc3c(NC4CCCC4)ncnc32)C(O)C1O` (stereo not given), for which the inhibition was -0.62% (inactive).

Turning to `OC[C@H]1O[C@@H](n2cnc3c(NC4CCCC4)ncnc32)[C@H](O)[C@@H]1O`, the inhibition was -4.16% (inactive).

Consider `COc1cc(/C=C\C(=O)NCc2ccc3[nH]c(C)cc3c2)cc(OC)c1OC`, for which the inhibition was -3.67% (inactive).

With `O=C(Cn1cnc2c(nnn2-c2ccccc2)c1=O)N1CCC(Cc2ccccc2)CC1`, the inhibition is -6.42% (inactive).

Consider `COc1ccc(-n2nnc3c(=O)n(CC(=O)N4CCC(Cc5ccccc5)CC4)cnc32)cc1`, for which the inhibition is -2.79% (inactive).

As for `CCc1ccc(C(=O)COC(=O)C(CCSC)NC(=O)C23CC4CC(CC(C4)C2)C3)cc1` (stereo not given), the inhibition was 1.72% (inactive).

With `CCCCNC(=S)N(C)/N=C/c1ccccc1F`, the inhibition is 7.41% (inactive).

With `CCCCNC(=S)N(C)/N=C/c1c(F)cccc1F`, the inhibition is -1.55% (inactive).

For the molecule `CCCC[C@@H]1CN=C(N)N1CCc1cc(C(F)(F)F)cc(C(F)(F)F)c1`, the inhibition is 4.85% (inactive).

For `FC(F)(F)c1cc(CCN2C(=S)NC[C@@H]2CC2CCCCC2)cc(C(F)(F)F)c1`, the inhibition is -2.31% (inactive).

Turning to `COc1ccccc1CC(=O)NC1CCCCCC1`, the inhibition was -3.92% (inactive).

With `CC1CCCCC1NC(=O)Cn1c(CN2CCCCC2)nc2ccccc2c1=O` (stereo not given), the inhibition was 5.05% (inactive).

As for `COc1ccc(N2C(=O)CC(NNC(=O)c3cc(C)oc3C)C2=O)cc1` (stereo not given), the inhibition is -4.63% (inactive).

With `O=C1C(=O)c2cccc3cccc1c23`, the inhibition is 3.34% (inactive).

For `NC1=CC(=O)c2cccc3cccc1c23`, the inhibition was -0.47% (inactive).

With `COc1cc2c(cc1NC(=O)COC(=O)CNS(=O)(=O)c1ccc(C)cc1)oc1ccccc12`, the inhibition is 20.6% (inactive).

Take `Cc1ccc(C)c(NC(=O)CCNS(=O)(=O)c2ccc3[nH]c(=O)oc3c2)c1`: the inhibition is -1.71% (inactive).

Regarding `CC1(c2ccc(OC(F)F)cc2)NC(=O)N(CC(=O)Nc2ccc3c(c2)OCO3)C1=O` (stereo not given), the inhibition is 1.98% (inactive).

Consider `CC1(c2ccc(Cl)cc2)NC(=O)N(CC(=O)c2ccc3c(c2)OCO3)C1=O` (stereo not given), for which the inhibition is -11.1% (inactive).

On to `CCN(CC(=O)Nc1ccccc1C(=O)OC)S(=O)(=O)c1ccccc1`, for which the inhibition is -8.58% (inactive).

In the case of `Cc1nc(-c2nnc(SCC(=O)Nc3cc(Cl)cc(Cl)c3)n2C)cs1`, the inhibition was -8.27% (inactive).

With `CC1CCCCN1C(=O)C1CCN(S(=O)(=O)c2ccc(-n3cnnn3)cc2)CC1` (stereo not given), the inhibition is -3.02% (inactive).

Turning to `COc1ccc(OC)c2[nH]c(=O)c(CCNC(=O)c3ccc(Br)o3)cc12`, the inhibition was -4.84% (inactive).

On to `Cc1cc(=O)oc2cc(OCC(=O)N3CCN(C(=O)C4COc5ccccc5O4)CC3)c(Cl)cc12` (stereo not given), for which the inhibition was 68.3% (inactive).

Turning to `Cc1cc(=O)oc2cc(OCC(=O)N3CCN(C(=O)C4COc5ccccc5O4)CC3)ccc12` (stereo not given), the inhibition is 5.34% (inactive).

`O=C(NCCN1CCOCC1)C1CCCN(S(=O)(=O)c2ccc(F)cc2)C1` (stereo not given): the inhibition was -1.03% (inactive).

In the case of `NNC(=O)C1=NOC(CNc2ncc(C(F)(F)F)cc2Cl)C1` (stereo not given), the inhibition was -0.88% (inactive).

As to `CC(=O)C1=NOC(CNc2ncc(C(F)(F)F)cc2Cl)C1` (stereo not given), the inhibition was -4.07% (inactive).

Regarding `O=c1c2nncn2c2cc(C(F)(F)F)ccc2n1CCNc1ncc(C(F)(F)F)cc1Cl`, the inhibition was -1.6% (inactive).

On to `O=c1[nH]c2cc(Cl)ccc2n(CCNc2ncc(C(F)(F)F)cc2Cl)c1=O`, for which the inhibition was -0.44% (inactive).

In the case of `Cc1nnc(SCc2c(Cl)cccc2Cl)s1`, the inhibition was 7.37% (inactive).

Consider `O=C(C1CCCN(c2ncnc3c2nc2n3CCCCC2)C1)N1CCN(c2ccc(F)cc2)CC1` (stereo not given), for which the inhibition is 23.2% (inactive).

For the molecule `O=C(C1CCCN(c2ncnc3c2nc2n3CCCCC2)C1)N1CCN(c2ccccc2)CC1` (stereo not given), the inhibition is 6.98% (inactive).

As to `COc1cc2c(cc1NC(=O)Cc1ccc(C)cc1)oc1ccccc12`, the inhibition is -1.99% (inactive).

For `CCOP(=O)(OCC)C(NC(=O)c1ccccc1)=C(Cl)Cl`, the inhibition is -0.5% (inactive).

For `CCOc1ccccc1/C=C(/NC(=O)c1ccccc1)C(=O)N1CCCCC1`, the inhibition was 4.77% (inactive).

For the molecule `COc1ccc(/C(C)=N/N2CCCCC2)c(O)c1`, the inhibition is 0.48% (inactive).

As for `Cc1nn(Cc2ccc(Cl)cc2Cl)c(C)c1NC(=O)Cn1nc([N+](=O)[O-])c(Cl)c1C`, the inhibition was 5.47% (inactive).

Take `S=C(NCc1ccc2c(c1)OCO2)NCc1ccc2c(c1)OCO2`: the inhibition was 2.49% (inactive).

`S=C(NCc1ccccc1)NCc1ccc2c(c1)OCO2`: the inhibition is 13% (inactive).

Regarding `CN1/C(=C\C(=O)COC(=O)c2ccc(O)c(O)c2)C(C)(C)c2ccccc21`, the inhibition was 25% (inactive).

Consider `Oc1ccc(CCNc2c3ccccc3nc3ccccc23)cc1O`, for which the inhibition was -2.38% (inactive).

In the case of `O=C(Nc1ccc2c(c1)OCO2)c1c(F)c(F)c(F)c(F)c1F`, the inhibition is 2.74% (inactive).

As to `Cc1sc2ncnc(N3CCCCC3)c2c1C`, the inhibition is 5.45% (inactive).

In the case of `Cc1ccc(OCC(=O)NNC(=O)C2CCN(c3ncnc4sc(C)c(C)c34)CC2)cc1`, the inhibition is 42% (inactive).

On to `CSc1ccccc1NC(=O)CN1c2ccccc2CC1C` (stereo not given), for which the inhibition was 7.66% (inactive).

In the case of `CCOC(=O)Cc1csc(NC(=O)COc2ccccc2OCC)n1`, the inhibition is -11.5% (inactive).

As for `CCOC(=O)Cc1csc(NC(=O)CCSc2ccccc2)n1`, the inhibition is 5.94% (inactive).

Take `COC(=O)CSc1ncnc2c1sc1nc(N3CCOCC3)c3c(c12)CCCC3`: the inhibition is -2.32% (inactive).

On to `COC(=O)c1ccc(CSc2ncnc3c2sc2nc(N4CCOCC4)c4c(c23)CCCC4)o1`, for which the inhibition was -0.71% (inactive).

Regarding `O=c1cnnc(Nc2ccc(Nc3ccccc3)cc2)[nH]1`, the inhibition was 14% (inactive).

With `CC(C)c1ccc(NC(=O)CCS(=O)(=O)c2cccc3nonc23)cc1`, the inhibition was 6.08% (inactive).

With `O=C(C1CCC1)N1CCN(S(=O)(=O)c2ccc(F)cc2)CC1`, the inhibition is -11% (inactive).

For the molecule `CCOc1ccc(/C=C2/C(=N)N3OC(C)=CC3=NC2=O)cc1OC`, the inhibition was 2.41% (inactive).

Take `CN(CCO)c1cc(N2CCC3(CC2)OCCO3)c2nonc2c1[N+](=O)[O-]`: the inhibition is -10.9% (inactive).

As for `CN(CCO)c1cc(N2CCCCC2)c2nonc2c1[N+](=O)[O-]`, the inhibition is -7.07% (inactive).

On to `Cc1cc(C)cc(NC(=O)CCn2c(=S)[nH]c3ccccc3c2=O)c1`, for which the inhibition was 3.81% (inactive).

Regarding `Cc1cccc(OCCCCNCc2ccccc2)c1`, the inhibition is 0.71% (inactive).

With `Clc1ccc(Cl)c(OCCCCNCc2ccccc2)c1`, the inhibition was 6.87% (inactive).

Take `COc1cc(Br)c(/C=C/c2ccc3cccc(O)c3n2)cc1OC`: the inhibition was 15.4% (inactive).

With `COc1ccc(Br)cc1/C=C/c1ccc2cccc(O)c2n1`, the inhibition is 69.8% (inactive).

For `On1c(-c2ccc(Cl)cc2)nc2ccccc21`, the inhibition was 67.2% (inactive).

For `COc1cc(CNn2nnnc2N)cc(Br)c1OCc1c(Cl)cccc1Cl`, the inhibition was 0.85% (inactive).

Consider `Cc1ccc(N2CCN(S(=O)(=O)N3CCCCC3)CC2)cc1C`, for which the inhibition was -2.98% (inactive).

On to `CCOC(=O)C1=C(C)NC(SCC(N)=O)=C(C#N)C1c1cccs1` (stereo not given), for which the inhibition is -3.02% (inactive).

With `CCOC(=O)C1=C(C)NC(SCC(=O)Nc2cc(C)on2)=C(C#N)C1c1cccs1` (stereo not given), the inhibition was -1.09% (inactive).
